AT treatment = potential ataxia-telangiectasia treatment; F2112 A-T fibroblasts, KAP-1 phosphorylation AlphaLISA; neocarzinostatin DNA damage 30 min before lysis; Potency, µM (series often up to 57.5 µM), for inactives: top-dose activation, actives largely listed as activators; actives 0.19% (n = 320,000); AID 485349; note: % of control where 0% means no effect; nearly all actives have a fitted effect of over 45% in size
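hTERT-immortalized A-T patient fibroblasts (F2112), 500 cells/well in OPTI-MEM, 1% FBS, got compounds for 60 min, then NCS for 30 min at 37C. Lysates were then assayed for phospho-KAP-1 by AlphaLISA (anti-pKAP1 donor, anti-KAP1 acceptor beads), 6 hr at 25C.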
Pin1 inh = inhibitors of human Pin1 | actives 0.009% (n = 390,000) | Q13526 | AID 504891 | Potency, µM (highest dose often 115 µM), without a hit: at the top dose activity, negative = inhibition, actives largely listed as inhibitors | Pin1 FP peptide displacement, HiFluor488, 10 min; active = well fitted inhibition curve with a large enough effect in the polarisation, with a control signal flat, not every such curve was filed as active; inconclusive = small, poorly fitted or top-dose-only effect, or effect the other way, or a change in a side signal; inactive = no such curve, though single readings can be large or run the other way; the % refers to the polarisation; note: % is set by controls: 0 for no effect and ±100 for the full control effect
Target sequence (Q13526 whole entry, looked up): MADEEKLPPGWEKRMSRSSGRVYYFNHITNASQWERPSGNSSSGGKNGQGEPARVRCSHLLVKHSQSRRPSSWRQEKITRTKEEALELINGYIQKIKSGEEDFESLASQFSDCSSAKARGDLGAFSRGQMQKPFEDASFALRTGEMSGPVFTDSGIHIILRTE
TSG101-PTAP inh = blocks PTAP/TSG101 interaction to inhibit HIV-1 budding; AID 493005; 340,000 tested, under 10 active; Q99816; Fluorescence polarization, FITC-PTAP peptide / Tsg101 binding; Potency, µM (doses to about 115 µM), for inactives: at the top dose activity change, negative = inhibition, actives largely listed as inhibitors; active = well fitted inhibition curve with a large enough effect in the main read-out, with a control signal flat, not every such curve was filed as active; inconclusive = small, poorly fitted or top-dose-only effect, or effect the other way, or a change in a side signal; inactive = no such curve, though single readings can be large or run the other way; note: % of control where 0% means no effect
Target sequence (Q99816 whole entry, looked up): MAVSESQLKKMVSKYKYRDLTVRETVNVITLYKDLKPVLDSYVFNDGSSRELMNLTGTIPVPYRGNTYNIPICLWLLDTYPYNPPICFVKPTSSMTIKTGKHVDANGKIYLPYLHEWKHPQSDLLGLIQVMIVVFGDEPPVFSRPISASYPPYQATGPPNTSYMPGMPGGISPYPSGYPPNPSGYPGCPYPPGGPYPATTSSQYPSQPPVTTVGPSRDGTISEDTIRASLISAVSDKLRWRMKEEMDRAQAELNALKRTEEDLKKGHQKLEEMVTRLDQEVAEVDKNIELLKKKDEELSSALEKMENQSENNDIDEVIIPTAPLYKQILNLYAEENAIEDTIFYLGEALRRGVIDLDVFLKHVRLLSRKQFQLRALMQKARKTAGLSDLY
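Fluorescence polarization binding of Tsg101 binding domain (10 uM final) to FITC-labeled PTAP peptide (50 nM final) in HEPES pH 7.5 buffer with NaCl, Tween 20, EDTA, TCEP. Compounds added before peptide; binding 20 min at RT.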
PKM2 activator = activators of human pyruvate kinase M2; purified PKM2, Kinase-Glo ATP luminescence, activation; response scale: 0% is enzyme alone, no compound; Potency, µM (titrated, usually from 57.5 µM), for inactives: at the top dose activation, most hits filed as activators; actives 0.34% (n = 260,000); AID 1631; note: % is set by controls: 0 for no effect and ±100 for the full control effect; nearly all actives have a fitted effect of over 55% in size
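hPK-M2, >95% pure; 0.1 mM ADP / 0.5 mM PEP final; imidazole pH7.2 buffer w/ 7 mM MgCl2, 50 mM KCl; 1 h RT; Kinase-Glo lum. Intermediate enzyme activity for dual inhibitor/activator qHTS.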
* = called active by the depositor; ? = inconclusive; . = no result given; [ ] = remark or other dose. In the library only some 0.39% were active in any assay of this set; here they are far more common. Unless noted, calls come from the whole dose curve; as a rule, active = well fitted activation curve with a large enough effect; inconclusive = small, poorly fitted or top-dose-only effect; inactive = no such curve, though single readings can be large or run the other way. Potency is the fitted concentration of half-maximal effect.

SMILES | AT treatment | Pin1 inh | TSG101-PTAP inh | PKM2 activator
COc1ccc(-c2ccc3ncnc(NCCc4cnc[nH]4)c3c2)cc1OC | . | 2.6% | . | .
FC(F)(F)c1cccc(OCc2nnc3n2CCC3)c1 | 23.9% | -4.9% | 2.0% | -5.4%
CN(C)S(=O)(=O)c1cccc(C(=O)N=C2N=C3C=CC(Cl)=CN3Cc3ccccc32)c1 | 0.708µM* | -3.8% | -5.2% | -8.4%
CC(C)(C)OC(=O)Nc1ncnc2c1C(c1ccccc1)c1c(ccc3ccccc13)O2 (stereo not drawn) | . | -1.5% | . | .
NNC(=O)c1cccc(S(=O)(=O)Nc2cc(Cl)ccc2Cl)c1 | 28.2µM* | 0.3% | 1.8% | ?
O=S1(=O)N=C(Sc2ccc3c(c2)OCCO3)c2ccccc21 | . | -8.2% | . | .
Cc1oc2ccc(OCc3ccc(Br)cc3)cc2c1C(=O)O | 3.55µM* | -2.2% | 5.1% | .
NS(=O)(=O)c1ccc(NCC2COc3ccccc3O2)c([N+](=O)[O-])c1 (stereo not drawn) | 3.0% | 0.0% | -2.0% | 20µM*
Cn1c2cc(B(O)O)sc2c2cnn(Cc3c(F)cccc3F)c(=O)c21 | -9.2% | . | . | .
COc1ccc(-c2cc(C3C4C=CCC(C)C4C(=O)N3Cc3ccccc3)ccc2F)cc1OC (stereo not drawn) | . | 8.0% | . | .
O=C1OCCN1C(=O)[C@H]1[C@H](c2ccc(Cl)cc2)C(c2cccc(Cl)c2)=NN1c1ccccc1 | 35.5µM* | 19.7% | 0.8% | 2.0%
Cc1cc2c(s1)c1cnn(Cc3cc(F)cc(F)c3F)c(=O)c1n2C | . | 0.3% | . | .
O=C(Nc1ncc2c(n1)CC(c1ccco1)CC2=O)c1ccco1 (stereo not drawn) | -8.5% | ? | 0.4% | 28.2µM*
CC1(C)OC(=O)C2(Cc3ccc(Cl)cc3N3CCCC32)C(=O)O1 (stereo not drawn) | . | 6.8% | . | .
O=C1OCCN1C(=O)[C@H]1[C@H](c2ccc(F)cc2)C(c2cccc(Cl)c2)=NN1c1ccccc1 | 30.1% | 52.3% | -5.3% | .
CC(=O)CCc1oc2ccc(NC(C)=O)cc2c1-c1ccc(C)o1 | -2.1% | -8.9% | -2.3% | 10µM*
O=[N+]([O-])c1ccc(NCCCNS(=O)(=O)c2ccc(Cl)cc2)c(Cl)c1 | 14.5% | -1.3% | -4.2% | 14.1µM*
N=c1oc2c3c4c(cc2cc1C(=O)Nc1ccccc1)CCCN4CCC3 | 15.8µM* | ? | ? | 5.8%
CCOC(=O)/C(=N\Nc1ccccc1Cl)N1CC(C)OC(C)C1 (stereo not drawn) | ? | 3.6% | -0.4% | 12.9%
O=C1C(NS(=O)(=O)c2cccs2)=C(N2CCOCC2)C(=O)c2ccccc21 | 7.08µM* | 8.5% | 0.4% | -3.9%
O=S(=O)(c1ccc(Br)cc1)N1CCN(c2nc(-c3cccs3)nc3ccccc23)CC1 | . | -2.8% | . | .
CNS(=O)(=O)c1cc2c3c(cccc3c1)C(=O)NC2=O | 3.3% | -18.0% | -8.8% | 12.6µM*
O=C(NC(=S)NC1CCN(Cc2ccccc2)CC1)c1ccc(F)cc1 | 1.41µM* | -0.8% | -0.4% | .
O=C1CC(Sc2nnnn2-c2ccccc2)C(=O)N1c1cccc(Cl)c1 (stereo not drawn) | -8.5% | 13.4% | -0.9% | 8.8%
O=S(=O)(c1ccc2c(c1)OCCO2)N1CCN(S(=O)(=O)c2ccc3nc(Cl)c(Cl)nc3c2)CC1 | . | 0.5% | . | .
SMILES | AT treatment | Pin1 inh | TSG101-PTAP inh | PKM2 activator
CCS(=O)(=O)Nc1cccc(C2=NN(C(C)=O)C(c3cccs3)C2)c1 (stereo not drawn) | 3.6% | 3.5% | -1.6% | 14.1µM*
Cc1ccc(NC(=O)c2cc3ccccc3oc2=N)cc1 | ? | 3.1% | 0.7% | .
CCCCCCSc1ccc(-c2nc3ccccn3c2NCCCC)cc1 | 39.8µM* | -2.0% | -4.6% | .
O=C1CCCN1CCC12CC3CC(CC(C3)C1)C2 | 11.9% | -3.6% | -0.9% | 39.8µM*
Cc1cc2c(s1)c1cnn(Cc3ccc(F)c(Cl)c3)c(=O)c1n2C | . | -0.3% | . | .
Cc1oc2ccc(OCc3ccc(Cl)cc3)cc2c1C(=O)O | 0.0% | -1.9% | -1.4% | 3.8%
COc1cc(NC(=O)CSc2nnc3c(n2)[nH]c2ccc(OC)cc23)cc(OC)c1 | . | -4.8% | . | .
CC(=O)Nc1ccc(C(=O)CS(=O)(=O)c2ccc(C)cc2)cc1 | 4.2% | 1.2% | -2.5% | ?
N#CN1CCC(N[S+](=O)([O-])c2cccc(F)c2)CC1 | . | -2.7% | . | .
Cc1cc2c(s1)c1cnn(Cc3ccc(-n4cncn4)cc3)c(=O)c1n2C | . | -1.1% | . | .
COc1ccc(N2C(=O)CC(Sc3nnnn3-c3ccc(F)cc3)C2=O)cc1 (stereo not drawn) | -5.5% | 6.6% | -1.1% | 28.2µM*
N#Cc1c(-c2cccs2)nc(SCc2ccc(Cl)cc2)[nH]c1=O | 2.2% | . | -18.5% | 31.6µM*
COCCCNC(=O)COc1ccc(S(=O)(=O)Nc2ccccc2)cc1 | -5.0% | 0.3% | -3.7% | 14.1µM*
Brc1ccc(NCc2cccc3ccccc23)nc1 | 13.8% | -1.0% | -1.6% | 7.0%
Nc1c2c(nc3ccn(Cc4ccccc4)c(=O)c13)CCC2 | 2.4% | 1.5% | -1.0% | 14.1µM*
c1coc(CN2CNc3nc4ccccc4n3C2)c1 | 10µM* | -1.0% | 0.0% | 0.2%
CCOC(=O)/C(=N\Nc1ccc(Br)cc1)N1CC(C)OC(C)C1 (stereo not drawn) | 25.1µM* | -7.2% | -0.9% | 0.0%
CC(=O)c1ccc(NCC2COc3ccccc3O2)c([N+](=O)[O-])c1 (stereo not drawn) | -2.4% | 3.1% | -2.3% | 2.0%
COC(=O)c1ccc(C23CC4(C2)[C@H](CN(Cc2ccc(C(F)(F)F)cc2)[C@@H]4c2ccccc2)C3c2ccccc2)cc1 (stereo partly drawn) | 39.8µM* | 40.5% | 1.1% | -0.2%
CNC(=O)c1cnn2c(C)cc(C)nc12 | . | 0.0% | . | .
Oc1ccccc1CNc1ccc(Br)cn1 | -0.2% | 3.3% | -2.3% | 31.6µM*
COc1ccc(N2C(=O)CC(Sc3nnc(-c4ccccc4)o3)C2=O)cc1 (stereo not drawn) | -4.3% | 1.1% | -8.3% | 20µM*
Cc1ccc(NS(=O)(=O)c2ccc3c(c2)c(=O)n(C)c(=O)n3C)cc1F | . | -7.3% | -4.8% | 4.47µM*
CCCCn1c(SCN2C(=O)c3ccccc3C2=O)nc2cc(S(N)(=O)=O)ccc21 | 2.3% | -6.9% | -7.7% | 15.8µM*
Cc1cc(NS(=O)(=O)c2ccc3c(c2)CCC(=O)N3)ccc1F | . | -3.0% | . | .
SMILES | AT treatment | Pin1 inh | TSG101-PTAP inh | PKM2 activator
S=c1[nH]nc(COc2ccccc2)n1/N=C/c1ccccc1Cl | 5.01µM* | -1.8% | -7.6% | .
CN1CCN(c2nc3c(=O)[nH]c(N)nc3n2C2OC(CO)C(O)C2O)CC1 (stereo not drawn) | . | 1.9% | . | .
COC(=O)[C@@]1(Cc2ccc(F)cc2)[C@H]2c3cc(C(=O)N4CCCC4)n(Cc4ccc(C)o4)c3C[C@H]2CN1C(=O)c1ccccc1 | . | . | . | 12.6µM*
NS(=O)(=O)c1ccc2c(c1)C(=NO)c1cc(S(N)(=O)=O)ccc1-2 | -3.2% | -7.8% | -1.1% | 3.98µM*
CCNc1nc(OC)nc(Oc2ccc(C(=O)OC)cc2)n1 | -0.6% | 13.4% | 2.5% | 2.5%
Cc1c(Br)cc(F)c([S+](=O)([O-])N2CCN([S+](=O)([O-])c3ccc4c(c3)OCCO4)CC2)c1F | . | 1.8% | . | .
